In the library only some 2.4% were active in any assay of this set; here they are far more common.
TDP1 block = TDP1 (human) enzyme inhibition; recombinant TDP1, AlphaScreen DNA substrate cleavage; actives 0.28% (n = 350,000); AID 485290; Q9NUW8; Potency, µM (titrated, usually from 130 µM), for the others: at the top dose activity change, negative = inhibition, actives largely listed as inhibitors; also: % is scaled to controls: 0 for no effect and ±100 for the full control effect; nearly all actives have a fitted effect of over 40% in size
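Enzyme-compound mixtures sat 15 min at room temperature, followed by a 5 min reaction with 15 nM final substrate and 10 min with AlphaScreen beads. Recombinant human Tdp1 was used at 1 nM final.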
Pol eta inh = DNA polymerase eta (human) inhibition | Potency, µM (series often up to 114 µM), for the others: at the highest dose activity change, negative = inhibition, most hits filed as inhibitors | recombinant Pol eta, fluorescent DNA replication assay | actives 1.2% (n = 390,000); also: % is scaled to controls: 0 for no effect and ±100 for the full control effect
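Pol eta at 10 nM preincubated with compounds 15 min at room temperature; reaction started with fluorescent substrate (50 nM final) and read kinetically at 0 and 10 min.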
Pol iota inh = DNA polymerase iota (human) inhibition; Q9UNA4; Pol iota fluorescent replication assay, 10 min; Potency, µM (highest dose often 115 µM), inactives show top-dose activity, negative = inhibition, usual class: inhibitors; actives 1% (n = 390,000); AID 588590
Target sequence (Q9UNA4 whole entry, looked up): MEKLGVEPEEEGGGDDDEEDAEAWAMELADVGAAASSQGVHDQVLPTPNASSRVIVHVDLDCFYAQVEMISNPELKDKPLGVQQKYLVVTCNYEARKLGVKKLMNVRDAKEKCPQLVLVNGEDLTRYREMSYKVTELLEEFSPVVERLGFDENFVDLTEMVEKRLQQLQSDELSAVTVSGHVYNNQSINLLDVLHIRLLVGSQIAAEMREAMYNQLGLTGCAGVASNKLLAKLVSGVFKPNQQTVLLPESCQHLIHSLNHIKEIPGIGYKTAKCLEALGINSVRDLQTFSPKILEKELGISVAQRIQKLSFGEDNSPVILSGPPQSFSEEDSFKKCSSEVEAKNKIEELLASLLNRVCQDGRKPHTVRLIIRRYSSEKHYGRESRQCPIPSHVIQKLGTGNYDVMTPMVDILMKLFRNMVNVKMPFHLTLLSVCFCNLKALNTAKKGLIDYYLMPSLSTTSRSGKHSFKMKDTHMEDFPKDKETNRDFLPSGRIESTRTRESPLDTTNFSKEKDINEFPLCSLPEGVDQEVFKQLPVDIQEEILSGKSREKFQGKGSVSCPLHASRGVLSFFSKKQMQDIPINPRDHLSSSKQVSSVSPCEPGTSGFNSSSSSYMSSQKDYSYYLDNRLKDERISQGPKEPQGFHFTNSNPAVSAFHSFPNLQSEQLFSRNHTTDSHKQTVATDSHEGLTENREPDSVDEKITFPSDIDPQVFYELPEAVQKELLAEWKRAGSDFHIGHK
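Pol iota at 10 nM preincubated 15 min with compounds at room temperature; reaction started with fluorescent substrate, 50 nM final. Fluorescence read kinetically at 0 and 10 min; buffer-only wells as negative control.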
FEN1 inhibitor = blocks human flap endonuclease 1; P39748; Recombinant FEN1 flap cleavage, fluorescence, 15 min; Potency, µM (top dose mostly 114 µM), without a hit: at the highest dose activity change, negative = inhibition, hits mostly inhibitors; actives 0.35% (n = 390,000); also: % is scaled to controls: 0 for no effect and ±100 for the full control effect; nearly all actives have a fitted effect of over 65% in size
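Read-out was taken twice, immediately and after 15 min, following addition of 50 nM substrate to 10 nM FEN1 that had sat with test compound for 15 min at room temperature. Curves came from a four-parameter Hill model.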
POLB inh = DNA polymerase beta (human) inhibition; P06746; Pol beta primer extension/strand displacement, fluorescence kinetic; Potency, µM (top dose mostly 114 µM), for the others: at the top dose activity change, negative = inhibition, most hits filed as inhibitors; actives 1.3% (n = 340,000); also: % is scaled to controls: 0 for no effect and ±100 for the full control effect
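10 nM enzyme + cpd, 15 min RT; start with substrate 50 nM final; read 0 min and after 10 min RT. Corrected, normalized data; 4-parameter Hill curve fit.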
Pol kappa inh = inhibitors of human DNA polymerase kappa; Potency, µM (highest dose often 107 µM), inactives show at the highest dose activity, negative = inhibition, hits mostly inhibitors; AID 588579; purified Pol kappa, fluorescent DNA synthesis assay, 10 min; actives 0.53% (n = 400,000); Q9UBT6; also: % is scaled to controls: 0 for no effect and ±100 for the full control effect
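Here, compound and 10 nM enzyme are combined for 15 min at room temperature; adding 50 nM substrate (final) starts DNA synthesis, tracked by fluorescence at 0 and 10 min against buffer-only wells.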
Active calls of the source: *; ? = inconclusive; . = no result given; ! = not active in a repeat; [ ] = dose if it differs, or a comment. Calls follow the shape of the dose curve; as a rule, active = well fitted curve in the direction sought with a large enough effect; inconclusive = small, poorly fitted or top-dose-only effect, or another doubt; inactive = no such curve, though single readings can be large; an effect the other way counts as inactive or inconclusive. Potency is read from the fitted curve at half-maximal effect.

SMILES | TDP1 block | Pol eta inh | Pol iota inh | FEN1 inhibitor | POLB inh | Pol kappa inh
O=C(COC(=O)c1ccc(S(=O)(=O)N2CCCC2)cc1)NCc1ccco1 | -2% | ? | 50µM* | -9% | ? | ?
O=c1cc(-c2ccc(O)cc2)oc2ccc(O)cc12 | 2%[56.1 µM] | -10% | 35% | ? | 23% | -9%[60.1 µM]
COc1cc(C(=O)O[C@@H]2CC3CC[C@]2(C)C3(C)C)ccc1O | 8% | . | . | . | . | -3%[60.1 µM]
Cn1c(=O)c2nc(SCCO)n(C)c2n(C)c1=O | . | -13% | 66% | 12% | . | -4%
COc1ccc(C2Nc3ccccc3C(=O)N2CCCN(C)C)cc1COc1ccc(NC(C)=O)cc1 (stereo unspecified) | -1% | . | . | . | . | .
O=c1cc(-c2ccc(O)cc2)oc2ccccc12 | . | -2% | 30% | 5% | 28µM* | 0%
Cc1cccc(C(=O)NCC(=O)OC(C(=O)Nc2cc(C(F)(F)F)ccc2Cl)c2ccccc2)c1 (stereo unspecified) | -3% | . | . | . | . | .
CCCS(=O)(=O)c1c(S(=O)(=O)CCC)c2cc(C(C)(C)C)ccn2c1C(=O)c1ccccc1 | . | 89µM* | 32% | -2% | 2% | -16%
O=C(CN1C(=O)C2CCCCC2C1=O)Nc1nc(-c2ccccn2)cs1 (stereo unspecified) | 2% | ? | -13% | -2% | 1% | -11%
Cc1cc(N)c2cc(NC(=O)Nc3ccc4nc(C)cc(N)c4c3)ccc2n1 | . | . | . | . | . | 6.3µM*
COc1ccc(-n2c(Cc3cccn3C)nnc2SCC(=O)NCc2ccccc2Cl)cc1 | 5% | -19% | 3% | 16% | 19% | -12%
COc1cc(/C=C2/C(=N)N3C(=NC2=O)SN=C3S(=O)(=O)C(C)C)ccc1OC(=O)c1ccco1 | 5% | 79µM* | ? | -1% | 1% | -14%
O=C(CSc1ccc(-c2ccco2)nn1)c1ccc(F)cc1 | -12% | ? | 14µM* | ? | ? | 32µM*
Nc1ccc2cc3ccc(N)cc3nc2c1 | 13% | . | . | . | . | 9.5µM*
Cc1oc(-c2ccccc2Cl)nc1CSCC(=O)N1CCCC1 | 3% | 11% | 26% | -7% | 79µM* | -12%
Cc1ccccc1NC(=O)/C(C#N)=C\c1cc(C)n(-c2ccc(C(=O)O)cc2)c1C | . | 22µM* | -65% | -7% | ? | -29%
O=C(/C=C/c1ccccc1)/C=C/c1ccccc1 | . | 18µM* | ? | ? | 24% | -11%
O=C(c1cccs1)N1CCN(Cc2cccnc2)CC1 | -6% | 22µM* | 0% | 6% | 26% | -12%
COc1ccc(Cl)cc1NC(=O)c1c(NCc2sccc2C)sc2c1CCCC2 | 7% | -7% | ? | 79µM* | 3% | -9%[60.1 µM]
CC(=O)c1cccc(NC(=O)COc2cc3oc(=O)c(CC(C)O)c(C)c3cc2Cl)c1 (stereo unspecified) | 3% | ? | 56µM* | -25% | ? | -39%
Cc1ccc2c(=O)c3ccccc3n(CCCN)c2c1C | 17% | . | . | . | . | 7.9µM*!
Nc1nc(N)nc(-c2cc(Cl)ccc2Cl)n1 | 8% | -2% | 79µM* | 1% | . | 14%[60.1 µM]
O=C(c1ccco1)N1CCN(C(=O)c2ccc(-c3ccc([N+](=O)[O-])cc3)o2)CC1 | 35µM* | 22µM* | 18µM* | 79µM* | . | 28µM*
O=C(COc1cccc2cccnc12)N/N=C/c1ccccc1O | ? | -17% | 4% | 1% | 32µM* | -14%
C/C(=N/NC(=O)CNC(=O)/C=C/c1ccco1)c1ccc(Cl)cc1 | -2% | -26% | 22% | 1% | 22µM* | -12%
SMILES | TDP1 block | Pol eta inh | Pol iota inh | FEN1 inhibitor | POLB inh | Pol kappa inh
CCc1nnc(N/N=C\c2ccc(OC(C)=O)c(OC)c2)n1N | . | 1% | 2µM* | -6% | -3% | -31%
COc1ccc(C2C=C(c3ccccc3)Nc3nc(NS(=O)(=O)c4ccccc4)nn32)cc1 (stereo unspecified) | 0% | 89µM* | 18% | -14% | 12% | -10%
N#C/C(=C(/O)c1ccco1)c1nc2ccccc2s1 | 2% | 15% | 53% | -11% | -14% | -20%
COc1cc(/C=N/Nc2nncn2N)ccc1OCc1c(C)no[n+]1[O-] | 0% | -7% | 7.1µM* | -10% | 4% | -29%
NC(=O)/C(=C/c1ccco1)C(N)=S | 10µM* | -6% | ? | -7% | -9% | ?
N#Cc1c(-c2ccco2)c2c([nH]c1=S)CCCC2 | 11% | ? | 13µM* | 7% | 28µM* | -28%
COc1ccc(CCNC(=O)COc2ccc([N+](=O)[O-])cc2)cc1 | -5% | -20% | 60% | -1% | 107% | -16%
NC(=O)C(CC(=O)O)NC(=O)[C@@H]1CCOc2c(I)cc([N+](=O)[O-])cc2C(=O)N[C@@H](CCC(=O)O)C(=O)N[C@@H](CO)C(=O)N1 (stereo partly specified) | 4% | ? | ? | 4% | -10% | ?
CCC(C)NC(=O)Cn1c(=O)n(Cc2ccc(C(=O)NCc3ccc(C)cc3)cc2)c(=O)c2ccccc21 (stereo unspecified) | -2%[12.3 µM] | ? | 43% | -3% | 20µM* | 8%
Nc1cc([N+](=O)[O-])ccc1N1C(=O)CCCC1=O | 20µM* | 9% | ? | 0% | 40µM* | -20%
CCOC(=O)c1c(NC(=O)c2nc(S(C)(=O)=O)ncc2Cl)sc(C(C)=O)c1C | 6% | 79µM* | 2% | 10% | -2% | 4%
COc1cc(C2/C(=C(\O)c3ccc4c(c3)CC(C)O4)C(=O)C(=O)N2CC2CCCO2)cc(OC)c1OC (stereo unspecified) | 4% | -16% | 14% | 7% | -19% | -11%
CN1C(=O)[C@H]2[C@@H](c3ccc(C(F)(F)F)cc3)N[C@]3(CCCN(Cc4ccc(C(F)(F)F)cc4)C3=O)[C@H]2C1=O | . | -16% | . | . | . | .
CCOC(=O)CCCCC1=CC2=CC(=O)C(C)(O)C(=O)C2=CO1 (stereo unspecified) | 1%[21 µM] | . | . | . | . | .
C#CCOCCOCCOCCNc1nc(N2CCN(C(=O)Cn3cc(CCCCN)nn3)CC2)nc(N2CCN(C(=O)Cn3cc(CC(C)O)nn3)CC2)n1 (stereo unspecified) | 3% | 6% | 22% | 3% | -23% | 5%
CCOC(=O)c1c(NC(=O)c2noc(C)c2[N+](=O)[O-])sc(C(C)=O)c1C | 8% | -10% | 49% | 3% | -9% | -10%
Cc1nc(-c2ccc(C(=O)O)cc2)cs1 | 0% | -9% | -1% | 3% | 79µM* | -9%
CC(=O)c1cccc(NC(=O)CSc2ccc(-c3sc(C)nc3C)nn2)c1 | 7% | -4% | -21% | -9% | 79µM* | -10%
Cc1cccc(C)c1NC(=O)CSc1nnc(-c2ccco2)c(-c2ccco2)n1 | . | 3.5µM* | ? | 79µM* | 3.2µM* | 28µM*
CN(Cc1nccs1)c1ncnc2ccc(-c3ccc4c(c3)OCO4)cc12 | 2% | . | . | . | . | .
COc1ccc(NS(=O)(=O)c2ccc3c(c2)CCCN3C(C)=O)cc1 | 4% | -3% | -16% | 5% | 18% | 7%
CCCCc1nc2c(c3c1C[C@H](C)OC3)CN(S(=O)(=O)c1ccc(NC(C)=O)cc1)CC2 | 6%[12.3 µM] | . | . | . | . | .
